According to the supplement of paper PMC10849652:
Targets with a hit are over-represented here; the source holds about 8,800 in all. About 0.5% of all pairs of compound and target were hits. A number with no mark means an inactive call.

Assays:
Assay in all cases: log2 fold change, soluble protein after heating vs DMSO (PISA); higher = thermal stabilisation; K562 lysate, 10 uM; active = over 0.2 and 3.5 SD of the protein, either way, in both replicates (recomputed)
vemurafenib = compound: CCCS(=O)(=O)Nc1ccc(F)c(C(=O)c2c[nH]c3ncc(-c4ccc(Cl)cc4)cc23)c1F [vemurafenib]
In short: (§1)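 Soluble protein was defined as the supernatant remaining after 21,000xg for 90 min, following pooling of heated aliquots and adjustment to 0.5% NP-40 at 4°C. Before that, crude K562 extract at 1 mg/mL protein in PBS pH 7.4 with 1 mM MgCl2 was treated with 10 μM compound for 30 min and heated for 3 min across 48°C-58°C. Quantification used TMTpro 16plex LC-MS/MS with channel sums equalised, and values are log-two fold changes in thermal stability relative to solvent controls from duplicates.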

[1] = compound: CCCS(=O)(=O)Nc1ccc(F)c(C(=O)c2c[nH]c3ncc(Cl)cc23)c1F
In short: as §1

barasertib = compound: CCN(CCCOc1ccc2c(Nc3cc(CC(=O)Nc4cccc(F)c4)[nH]n3)ncnc2c1)CCOP(=O)(O)O [barasertib]
In short: as §1

[2] = compound: CC[C@@H]1C(=O)N(C)c2cnc(Nc3ccc(C(=O)NC4CCN(C)CC4)cc3OC)nc2N1C1CCCC1
In short: as §1

volasertib = compound: CC[C@@H]1C(=O)N(C)c2cnc(Nc3ccc(C(=O)N[C@H]4CC[C@H](N5CCN(CC6CC6)CC5)CC4)cc3OC)nc2N1C(C)C [volasertib]
In short: as §1

[3] = compound: CCn1c(C(=O)N(C2CC2)C2CC2)cc2c3c(ncn3C)c(Nc3cc(C)n(C)n3)nc21
In short: as §1

[4] = compound: CCn1cc(-c2ccnc3[nH]c(-c4cccc(CN(C)C)c4)cc23)c(-c2ccc(NC(=O)N(C)C)cc2)n1
In short: as §1

[5] = compound: CN1CCC(CNc2ccc3ncc(-c4cccc(OC(F)(F)F)c4)n3n2)CC1
In short: as §1

saracatinib = compound: CN1CCN(CCOc2cc(OC3CCOCC3)c3c(Nc4c(Cl)ccc5c4OCO5)ncnc3c2)CC1 [saracatinib]
In short: as §1

sotrastaurin = compound: CN1CCN(c2nc(C3=C(c4c[nH]c5ccccc45)C(=O)NC3=O)c3ccccc3n2)CC1 [sotrastaurin]
In short: as §1

alvocidib = compound: CN1CC[C@H](c2c(O)cc(O)c3c(=O)cc(-c4ccccc4Cl)oc23)[C@H](O)C1 [alvocidib]
In short: as §1

Tubastatin A = compound: CN1CCc2c(c3ccccc3n2Cc2ccc(C(=O)NO)cc2)C1 [Tubastatin A]
In short: as §1

[6] = compound: CNC(=O)C1=CC=CC=C1NC2=NC(=NC=C2Cl)NC3=C(C=C(C=C3)N4CCOCC4)OC
In short: as §1

defactinib = compound: CNC(=O)c1ccc(Nc2ncc(C(F)(F)F)c(NCc3nccnc3N(C)S(C)(=O)=O)n2)cc1 [defactinib]
In short: as §1

[7] = compound: CNc1nc(-c2ccc3c(N)n[nH]c3c2)cc(N2C[C@@H](C(=O)NC3CCCCC3)CC[C@H]2C)n1
In short: as §1

encorafenib = compound: COC(=O)N[C@@H](C)CNc1nccc(-c2cn(C(C)C)nc2-c2cc(Cl)cc(NS(C)(=O)=O)c2F)n1 [encorafenib]
In short: as §1

[8] = compound: COC(=O)[C@H](CCSC)NC(=O)C1=C(C=C(C=C1)NC[C@H](CS)N)C2=CC=CC=C2
In short: as §1

alisertib = compound: COc1cc(Nc2ncc3c(n2)-c2ccc(Cl)cc2C(c2c(F)cccc2OC)=NC3)ccc1C(=O)O [alisertib]
In short: as §1

[9] = compound: COc1cc2nc(-c3cc(F)ccc3O)nc(N[C@@H]3CNC[C@H]3C(C)(C)O)c2cc1OC
In short: as §1

gefitinib = compound: COc1cc2ncnc(Nc3ccc(F)c(Cl)c3)c2cc1OCCCN1CCOCC1 [gefitinib]
In short: as §1

Chain of UniProt Q8WXB1 (Q8WXB1 whole entry, looked up): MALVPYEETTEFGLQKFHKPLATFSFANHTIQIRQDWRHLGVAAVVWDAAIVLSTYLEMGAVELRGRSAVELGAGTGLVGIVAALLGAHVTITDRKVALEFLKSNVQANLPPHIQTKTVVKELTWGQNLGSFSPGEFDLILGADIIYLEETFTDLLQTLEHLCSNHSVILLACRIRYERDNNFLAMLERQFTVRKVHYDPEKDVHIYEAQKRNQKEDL
Chain of UniProt Q07954 (Q07954 whole entry, looked up): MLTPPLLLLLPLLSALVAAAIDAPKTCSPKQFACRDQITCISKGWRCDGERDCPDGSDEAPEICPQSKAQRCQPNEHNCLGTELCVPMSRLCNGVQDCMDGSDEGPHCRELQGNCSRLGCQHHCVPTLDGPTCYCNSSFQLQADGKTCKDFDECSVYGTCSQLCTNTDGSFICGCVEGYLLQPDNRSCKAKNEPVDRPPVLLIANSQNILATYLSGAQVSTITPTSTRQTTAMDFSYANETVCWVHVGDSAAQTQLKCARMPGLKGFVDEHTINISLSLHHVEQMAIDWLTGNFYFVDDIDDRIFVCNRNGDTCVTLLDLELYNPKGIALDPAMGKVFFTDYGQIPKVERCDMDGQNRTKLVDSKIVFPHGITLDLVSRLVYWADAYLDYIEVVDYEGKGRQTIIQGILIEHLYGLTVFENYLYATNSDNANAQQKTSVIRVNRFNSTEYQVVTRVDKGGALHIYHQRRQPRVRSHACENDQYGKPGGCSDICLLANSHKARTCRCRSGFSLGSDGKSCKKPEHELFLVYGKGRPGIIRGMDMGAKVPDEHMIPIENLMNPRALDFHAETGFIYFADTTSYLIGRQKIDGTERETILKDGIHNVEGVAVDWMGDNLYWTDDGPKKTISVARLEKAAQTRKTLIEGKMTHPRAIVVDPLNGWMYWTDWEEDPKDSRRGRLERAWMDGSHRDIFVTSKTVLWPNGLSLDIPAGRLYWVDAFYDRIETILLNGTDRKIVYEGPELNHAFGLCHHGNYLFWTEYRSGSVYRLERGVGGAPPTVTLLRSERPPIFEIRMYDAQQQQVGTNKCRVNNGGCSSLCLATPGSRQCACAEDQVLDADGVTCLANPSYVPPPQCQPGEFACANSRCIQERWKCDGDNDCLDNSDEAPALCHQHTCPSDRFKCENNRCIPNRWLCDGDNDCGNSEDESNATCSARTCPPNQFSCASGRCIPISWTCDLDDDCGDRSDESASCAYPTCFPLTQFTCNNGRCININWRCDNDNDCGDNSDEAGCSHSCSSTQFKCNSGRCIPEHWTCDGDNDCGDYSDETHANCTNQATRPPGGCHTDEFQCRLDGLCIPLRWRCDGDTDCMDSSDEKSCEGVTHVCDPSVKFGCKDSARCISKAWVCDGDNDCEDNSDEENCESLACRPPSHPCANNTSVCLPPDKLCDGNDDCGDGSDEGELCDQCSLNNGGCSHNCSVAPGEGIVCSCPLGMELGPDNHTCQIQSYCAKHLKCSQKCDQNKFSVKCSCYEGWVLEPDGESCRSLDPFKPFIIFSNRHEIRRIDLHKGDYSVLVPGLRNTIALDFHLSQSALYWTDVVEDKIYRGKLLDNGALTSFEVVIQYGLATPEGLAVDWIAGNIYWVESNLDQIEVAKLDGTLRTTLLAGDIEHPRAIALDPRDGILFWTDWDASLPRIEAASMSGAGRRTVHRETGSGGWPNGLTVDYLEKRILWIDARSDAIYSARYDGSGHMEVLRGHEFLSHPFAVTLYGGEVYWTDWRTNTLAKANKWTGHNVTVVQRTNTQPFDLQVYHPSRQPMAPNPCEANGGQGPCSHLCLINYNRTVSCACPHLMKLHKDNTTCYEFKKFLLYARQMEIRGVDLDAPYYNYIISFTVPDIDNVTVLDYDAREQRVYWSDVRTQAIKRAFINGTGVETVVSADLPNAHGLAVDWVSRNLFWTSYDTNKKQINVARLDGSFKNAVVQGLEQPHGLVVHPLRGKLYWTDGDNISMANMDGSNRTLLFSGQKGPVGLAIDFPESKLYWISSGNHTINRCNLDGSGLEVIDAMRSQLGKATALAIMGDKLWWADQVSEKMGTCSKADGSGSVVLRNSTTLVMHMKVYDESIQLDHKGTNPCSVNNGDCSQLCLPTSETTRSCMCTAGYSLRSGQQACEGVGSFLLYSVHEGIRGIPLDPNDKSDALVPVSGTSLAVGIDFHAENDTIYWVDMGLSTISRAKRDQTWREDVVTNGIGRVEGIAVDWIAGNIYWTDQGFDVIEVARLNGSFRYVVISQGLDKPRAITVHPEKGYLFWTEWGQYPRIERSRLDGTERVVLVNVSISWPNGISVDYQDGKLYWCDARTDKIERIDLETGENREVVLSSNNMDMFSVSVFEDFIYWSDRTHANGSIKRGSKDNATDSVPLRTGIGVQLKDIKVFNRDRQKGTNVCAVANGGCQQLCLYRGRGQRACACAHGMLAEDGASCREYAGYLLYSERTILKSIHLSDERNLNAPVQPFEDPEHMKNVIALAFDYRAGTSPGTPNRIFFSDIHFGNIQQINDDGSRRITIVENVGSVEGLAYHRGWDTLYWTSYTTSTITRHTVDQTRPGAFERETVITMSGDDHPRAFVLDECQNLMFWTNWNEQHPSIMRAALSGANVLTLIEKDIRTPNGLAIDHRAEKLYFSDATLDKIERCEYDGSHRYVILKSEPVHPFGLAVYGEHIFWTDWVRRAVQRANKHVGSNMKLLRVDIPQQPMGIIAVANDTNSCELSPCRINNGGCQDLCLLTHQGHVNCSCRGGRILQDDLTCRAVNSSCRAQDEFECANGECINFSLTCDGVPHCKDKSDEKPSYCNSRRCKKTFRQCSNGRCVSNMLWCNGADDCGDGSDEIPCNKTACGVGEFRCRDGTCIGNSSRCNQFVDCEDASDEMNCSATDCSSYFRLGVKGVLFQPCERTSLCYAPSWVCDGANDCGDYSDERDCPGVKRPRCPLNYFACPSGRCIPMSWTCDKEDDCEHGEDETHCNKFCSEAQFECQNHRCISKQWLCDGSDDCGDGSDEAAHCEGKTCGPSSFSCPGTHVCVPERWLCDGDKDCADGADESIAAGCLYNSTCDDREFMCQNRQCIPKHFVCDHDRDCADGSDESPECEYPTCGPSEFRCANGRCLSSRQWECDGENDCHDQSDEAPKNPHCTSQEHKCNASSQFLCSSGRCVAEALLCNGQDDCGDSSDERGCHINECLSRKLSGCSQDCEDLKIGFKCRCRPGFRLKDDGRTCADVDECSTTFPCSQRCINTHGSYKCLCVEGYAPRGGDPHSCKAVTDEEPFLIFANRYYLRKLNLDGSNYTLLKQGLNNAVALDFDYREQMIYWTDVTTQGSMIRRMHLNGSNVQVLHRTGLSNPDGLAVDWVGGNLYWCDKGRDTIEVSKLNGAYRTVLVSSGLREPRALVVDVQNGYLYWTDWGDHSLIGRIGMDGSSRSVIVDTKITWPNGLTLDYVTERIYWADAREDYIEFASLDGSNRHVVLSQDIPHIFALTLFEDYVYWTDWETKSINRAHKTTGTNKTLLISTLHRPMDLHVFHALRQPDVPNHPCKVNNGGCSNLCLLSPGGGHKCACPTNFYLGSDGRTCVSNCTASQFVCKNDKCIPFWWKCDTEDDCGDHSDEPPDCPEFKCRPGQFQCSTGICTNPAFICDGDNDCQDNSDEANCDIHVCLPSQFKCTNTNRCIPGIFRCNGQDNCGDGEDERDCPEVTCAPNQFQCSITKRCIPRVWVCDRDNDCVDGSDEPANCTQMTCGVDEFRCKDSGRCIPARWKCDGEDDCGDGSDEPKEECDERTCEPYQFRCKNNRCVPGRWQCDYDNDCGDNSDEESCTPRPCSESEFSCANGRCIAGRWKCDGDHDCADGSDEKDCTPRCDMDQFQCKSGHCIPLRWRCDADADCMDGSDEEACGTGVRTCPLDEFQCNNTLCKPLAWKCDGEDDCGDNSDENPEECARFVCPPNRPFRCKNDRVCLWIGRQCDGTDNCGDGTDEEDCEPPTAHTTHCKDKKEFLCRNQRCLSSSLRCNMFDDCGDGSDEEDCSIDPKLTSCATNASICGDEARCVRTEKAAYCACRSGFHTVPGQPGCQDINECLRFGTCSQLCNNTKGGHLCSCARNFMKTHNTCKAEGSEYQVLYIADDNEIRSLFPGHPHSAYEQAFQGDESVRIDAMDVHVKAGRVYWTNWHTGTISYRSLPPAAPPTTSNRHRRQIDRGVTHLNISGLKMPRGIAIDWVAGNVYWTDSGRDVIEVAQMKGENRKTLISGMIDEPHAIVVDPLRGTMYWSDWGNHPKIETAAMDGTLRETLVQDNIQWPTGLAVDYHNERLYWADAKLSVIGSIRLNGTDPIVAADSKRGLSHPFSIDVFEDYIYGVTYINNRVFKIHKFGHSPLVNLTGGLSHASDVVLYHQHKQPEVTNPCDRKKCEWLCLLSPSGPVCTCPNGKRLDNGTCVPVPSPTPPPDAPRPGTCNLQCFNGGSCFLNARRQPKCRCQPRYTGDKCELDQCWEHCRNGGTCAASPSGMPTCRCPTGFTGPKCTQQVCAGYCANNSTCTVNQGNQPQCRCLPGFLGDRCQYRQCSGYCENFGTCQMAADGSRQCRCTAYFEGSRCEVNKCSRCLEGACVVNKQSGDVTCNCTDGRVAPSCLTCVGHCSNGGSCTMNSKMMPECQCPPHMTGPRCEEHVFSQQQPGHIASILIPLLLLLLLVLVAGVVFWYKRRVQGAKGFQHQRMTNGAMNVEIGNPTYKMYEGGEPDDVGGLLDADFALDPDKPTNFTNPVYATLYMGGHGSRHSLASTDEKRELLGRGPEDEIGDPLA
Chain of UniProt Q02750 (Q02750 whole entry, looked up): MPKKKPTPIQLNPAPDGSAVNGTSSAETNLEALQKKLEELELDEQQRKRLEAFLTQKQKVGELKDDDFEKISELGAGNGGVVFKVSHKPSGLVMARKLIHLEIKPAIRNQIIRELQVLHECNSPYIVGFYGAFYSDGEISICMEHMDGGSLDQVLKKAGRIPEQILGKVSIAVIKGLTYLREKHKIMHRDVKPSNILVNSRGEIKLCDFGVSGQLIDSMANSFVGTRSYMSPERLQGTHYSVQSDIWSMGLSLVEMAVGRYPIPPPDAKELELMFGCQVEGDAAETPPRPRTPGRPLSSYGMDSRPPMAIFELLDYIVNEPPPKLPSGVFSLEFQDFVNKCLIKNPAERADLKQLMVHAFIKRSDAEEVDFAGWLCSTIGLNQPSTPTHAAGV

Row | Target | log2 fold change (vemurafenib) | log2 fold change [1] | log2 fold change (barasertib) | log2 fold change [2] | log2 fold change (volasertib) | log2 fold change [3] | log2 fold change [4] | log2 fold change [5] | log2 fold change (saracatinib) | log2 fold change (sotrastaurin) | log2 fold change (alvocidib) | log2 fold change (Tubastatin A) | log2 fold change [6] | log2 fold change (defactinib) | log2 fold change [7] | log2 fold change (encorafenib) | log2 fold change [8] | log2 fold change (alisertib) | log2 fold change [9] | log2 fold change (gefitinib)
1 | MAP2K1 (UniProt Q02750) | 0.056 | 0.194 | 0.022 | -0.043 | -0.051 | -0.057 | 0.281 | -0.041 | 0.032 | 0.015 | 0.06 | -0.011 | 0.066 | 0.013 | 0.028 | -0.07 | -0.063 | -0.036 | 0.021 | 0.029
2 | MAST2 (UniProt Q6P0Q8) | 0.134 | -0.062 | 0.105 | 0.068 | 0.045 | -0.127 | 0.102 | 0.06 | 0.056 | -0.024 | -0.096 | -0.06 | 0.219 | -0.009 | -0.009 | 0.114 | 0.078 | – | -0.002 | –
3 | LGALS3BP (UniProt Q08380) | -0.196 | 0.01 | – | 0.036 | 0.044 | – | 0.168 | 0 | 0.219 | -0.067 | -0.187 | – | -0.234 | -0.133 | -0.571 (active) | 0.023 | 0.082 | -0.074 | 0.092 | 0.019
4 | MAPK7 (UniProt Q13164) | – | 0.024 | – | 0.072 | -0.056 | – | -0.084 | -0.101 | – | -0.031 | 0.069 | – | 0.002 | – | – | -0.03 | -0.114 | – | 0.157 | –
5 | LSM11 (UniProt P83369) | 0.077 | – | – | 0.06 | – | – | 0.115 | 0.212 | 0.076 | -0.085 | 0.134 | – | -0.15 | -0.119 | 0.009 | 0.082 | 0.041 | – | – | –
6 | KIF26A (UniProt Q9ULI4) | 0.135 | – | 0 | 0.08 | – | -0.01 | -0.076 | -0.005 | -0.067 | -0.033 | 0.022 | 0.566 (active) | -0.149 | -0.105 | -0.021 | -0.052 | 0.035 | 0.004 | – | 0.056
7 | LRP1 (UniProt Q07954) | 0.15 | -0.072 | – | -0.163 | 0.004 | – | – | – | – | -0.043 | – | – | – | -0.108 | – | -0.091 | 0.043 | – | 0.034 | –
8 | MBTPS1 (UniProt Q14703) | 0.247 | – | 0.199 | 0.034 | – | 0.003 | 0.211 | -0.185 | -0.031 | -0.014 | 0.096 | -0.058 | 0.013 | -0.002 | 0.029 | 0.048 | -0.036 | – | – | –
9 | MRPL30 isoform 2 (UniProt Q8TCC3) | – | 0.002 | 0.002 | -0.068 | -0.013 | -0.027 | 0.563 (active) | -0.434 (active) | 0.01 | 0.016 | 0.419 (active) | 0.034 | -0.003 | – | -0.002 | -0.049 | -0.034 | -0.033 | -0.003 | -0.013
10 | MME (UniProt P08473) | – | -0.092 | -0.084 | – | 0.001 | 0.075 | -0.044 | 0.009 | -0.114 | 0.016 | -0.01 | 0.081 | 0.048 | – | 0.142 | – | – | -0.079 | -0.018 | 0.066
11 | LRPPRC (UniProt H7C3W8) | 0.566 | – | – | – | – | – | – | – | – | – | – | – | – | -0.063 | – | – | – | – | – | –
12 | MAPK3 (UniProt H0YEX6) | – | – | – | – | – | – | – | – | – | – | – | – | – | – | – | – | – | -0.128 | – | -0.016
13 | MCUB (UniProt Q9NWR8) | – | -0.175 | 0.156 | – | -0.041 | -0.222 | 0 | -0.054 | -0.096 | -0.008 | 0.019 | 0.105 | -0.032 | – | -0.074 | – | – | 0.121 | -0.062 | -0.046
14 | KIFC3 isoform 6 (UniProt Q9BVG8) | 0.052 | – | 0.025 | 0.409 | – | – | 0.284 | 0.256 | 0.005 | 0.028 | -0.786 (active) | – | 0.003 | -0.255 | 0.308 | -0.053 | 0.04 | – | – | –
15 | MRPL22 (UniProt Q9NWU5) | – | 0.001 | – | – | -0.002 | -0.069 | -0.006 | -0.045 | – | -0.013 | 0.018 | -0.033 | 0.036 | – | – | – | – | -0.003 | -0.052 | -0.051
16 | KMT2B (UniProt Q9UMN6) | – | – | – | -0.1 | – | – | – | – | 0.081 | -0.206 | – | – | -0.083 | – | 0.246 | 0.127 | -0.008 | – | – | –
17 | METTL21A (UniProt Q8WXB1) | – | 0.04 | 0.062 | – | -0.034 | -0.054 | -0.011 | 0.049 | 0.263 (active) | 0.04 | 0.009 | 0.052 | 0.087 | – | 0 | – | – | 0.004 | 0.011 | -0.028
18 | MED28 (UniProt Q9H204) | – | -0.004 | – | – | 0.096 | 0.053 | -0.063 | 0.322 | -0.032 | -0.028 | -0.292 | 0.05 | 0.14 | – | 0.081 | – | – | 0.011 | -0.024 | -0.217
19 | MAP3K4 isoform 2 (UniProt Q9Y6R4) | – | – | – | – | – | – | – | – | – | -0.004 | – | – | – | – | – | – | – | – | – | –
20 | LRRC9 (UniProt Q6ZRR7) | -0.011 | – | – | -0.022 | – | – | -0.25 | 0.131 | – | 0.01 | 0.911 | – | – | -0.056 | – | -0.022 | 0.003 | – | – | –
21 | MRPL27 (UniProt Q9P0M9) | – | -0.051 | -0.01 | 0.076 | 0.017 | -0.006 | 0.926 (active) | -0.218 | 0.009 | 0.05 | 0.082 | -0.017 | 0.016 | – | -0.028 | -0.047 | 0.008 | -0.019 | 0 | 0.022
